From PubChem BioAssay (NCI)
The panel holds about 79,000 compounds, 15% with a hit somewhere; the sample as a whole holds those more often. The source made the active and inactive calls. Cut-off read from the data, not from the text of the source: active = growth inhibition above about 70%; inactive = the rest.

Tests used:
[1] = NCI Yeast Anticancer Drug Screen. Data for the wt1 strain (AID 149);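 note: 0% = growth of vehicle-treated wt1 cultures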; conditions: S. cerevisiae wt1 strain (SPY 50644) growth inhibition, active compounds read high
In short: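 The wt1 strain was treated with compounds, and growth was compared with vehicle-treated cultures to give inhibition.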

[2] = NCI Yeast Anticancer Drug Screen. Data for the rad50EPP+ strain (AID 151);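 note: 0% = growth of vehicle-treated control cultures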; conditions: S. cerevisiae rad50 mutant strain, active compounds read high
In short: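 One strain with a rad50 alteration (rad50EPP+) was compound-treated, its growth then compared to that of vehicle controls.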

[3] = NCI Yeast Anticancer Drug Screen. Data for the mgt1 strain (AID 153); conditions: S. cerevisiae mgt1 mutant growth inhibition, active compounds read high
In short: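 After exposure of the mgt1 yeast mutant to compound, growth was measured and reported as inhibition compared with vehicle controls.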

[4] = NCI Yeast Anticancer Drug Screen. Data for the rad50 strain (AID 155);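 note: 0% = growth of vehicle-only cultures of the same strain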; conditions: S. cerevisiae rad50 strain growth inhibition, active compounds read high
In short: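 Cells are treated with compound, grown, and their growth is then scored against vehicle-only cultures of the same repair-deficient yeast strain.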

[5] = NCI Yeast Anticancer Drug Screen. Data for the mec2-1 strain (AID 157); conditions: S. cerevisiae mec2-1 strain, active compounds read high
In short: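 Test agents were screened against the mec2-1 yeast strain, with defined DNA repair or cell cycle alteration. Growth was scored as inhibition against vehicle-only controls.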

[6] = NCI Yeast Anticancer Drug Screen. Data for the rad14 strain (AID 159);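 note: 0% = growth of vehicle-treated control cultures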; conditions: S. cerevisiae rad14 strain growth inhibition, active compounds read high
In short: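 Readout: yeast growth inhibition, referenced to vehicle-only cultures. Strain bears a defined alteration in DNA damage repair.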

[7] = NCI Yeast Anticancer Drug Screen. Data for the sgs1 mgt1 strain (AID 161);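 note: 0% = growth of cultures given vehicle only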; conditions: S. cerevisiae sgs1 mgt1 strain, active compounds read high
In short: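 Test agents were incubated with a DNA-repair-mutant yeast strain. Growth was then read and compared against vehicle-treated controls.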

[8] = NCI Yeast Anticancer Drug Screen. Data for the CLN2oe strain (AID 163);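 note: 0% = growth of vehicle-only control cultures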; conditions: S. cerevisiae CLN2oe strain, active compounds read high
In short: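 Here, growth inhibition in a cell-cycle-altered yeast strain after compound exposure was quantified against vehicle control growth.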

[9] = NCI Yeast Anticancer Drug Screen. Data for the cln2 rad14 strain (AID 165);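 note: 0% = growth equal to vehicle treated cultures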; conditions: S. cerevisiae cln2 rad14 strain, active compounds read high
In short: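 Growth of compound-exposed yeast (cln2 rad14 genotype) measured and expressed as inhibition relative to vehicle.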

[10] = NCI Yeast Anticancer Drug Screen. Data for the bub3 strain (AID 167); conditions: S. cerevisiae bub3 mutant strain, active compounds read high
In short: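 Part of a panel of yeast mutants defective in DNA damage repair or cell cycle regulation. Each strain is grown with compound, and inhibition is calculated relative to solvent-treated cultures.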

[11] = NCI Yeast Anticancer Drug Screen. Data for the wt2 strain (AID 169);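 note: 0% = growth of vehicle-treated yeast cultures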; conditions: S. cerevisiae wt2 strain growth inhibition, active compounds read high
In short: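 Genetically defined yeast strains from a DNA-repair/cell-cycle panel were used. Compound-exposed yeast growth was measured, and the inhibition was calculated relative to vehicle treatment.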

[12] = NCI Yeast Anticancer Drug Screen. Data for the mlh1 strain (AID 171);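 note: 0% = growth of vehicle-treated control cultures of the same strain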; conditions: S. cerevisiae mlh1 strain growth inhibition, active compounds read high
In short: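 Here the genetically defined yeast mutant is grown with each compound, and the extent to which its growth falls below that of vehicle-exposed cells is reported.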

[13] = NCI Yeast Anticancer Drug Screen. Data for the sgs1 strain (AID 173);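 note: 0% = growth of vehicle-only control cultures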; conditions: S. cerevisiae sgs1 mutant, active compounds read high
In short: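 Relative growth inhibition, referenced to vehicle, was determined in a yeast strain with a defined alteration affecting DNA damage repair or cell cycle control after compound exposure.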

[14] = NCI Yeast Anticancer Drug Screen. Data for the mlh1 rad18 strain (AID 175); conditions: S. cerevisiae mlh1 rad18 strain growth inhibition, active compounds read high
In short: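 In this whole-cell yeast screen, a strain with altered DNA damage repair is challenged with compound, and its growth is measured against matched vehicle-treated controls.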

[15] = NCI Yeast Anticancer Drug Screen. Data for the rad18 strain (AID 177); conditions: S. cerevisiae rad18 mutant growth inhibition, active compounds read high
In short: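 Screen uses a yeast strain with a defined lesion in DNA damage repair; compound effect is read as loss of growth compared to untreated vehicle cultures.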

[16] = at 5.0 µM (retest, dose inferred, filed as 0.5)
[17] = at 50.0 µM (retest, dose inferred, filed as 5.0)

Measured: growth inhibition

CC[C@@]1(O)C(=O)OCc2c1cc1n(c2=O)Cc2cc3c(NC(=O)CN)cccc3nc2-1
active: [4]; at 33.0 µM 79% | [4]; [17] 72% | [4]; at 50.0 µM 88.2% | [4]; at 100.0 µM 88%
inactive: [1]; at 1.2 µM 1% | [1]; at 3.7 µM -1% | [1]; at 11.0 µM -2% | [1]; at 33.0 µM -3% | [1]; at 100.0 µM 0% | [2]; at 1.2 µM -4% | [2]; at 3.7 µM 2% | [2]; at 11.0 µM 6% | [2]; at 33.0 µM 19% | [2]; at 100.0 µM 49% | [3]; at 1.2 µM -3% | [3]; at 3.7 µM 1% | [3]; at 11.0 µM 0% | [3]; at 33.0 µM -1% | [3]; at 100.0 µM -3% | [4]; at 1.2 µM 8% | [4]; at 3.7 µM 21% | [4]; [16] 1% | [4]; at 11.0 µM 54% | [5]; at 1.2 µM -3% | [5]; at 3.7 µM -4% | [5]; [16] -9% | [5]; at 11.0 µM -3% | [5]; at 33.0 µM 1% | [5]; [17] -5% | [5]; at 50.0 µM -11.8% | [5]; at 100.0 µM 19% | [6]; at 1.2 µM 2% | [6]; at 3.7 µM -4% | [6]; at 11.0 µM 0% | [6]; at 33.0 µM -4% | [6]; at 100.0 µM -1% | [7]; [16] -11% | [7]; [17] -3% | [7]; at 50.0 µM -1.65% | [8]; at 1.2 µM 0% | [8]; at 3.7 µM -2% | [8]; at 11.0 µM -1% | [8]; at 33.0 µM -2% | [8]; at 100.0 µM 0% | [9]; [16] -35% | [9]; [17] -26% | [9]; at 50.0 µM 26.9% | [10]; at 1.2 µM -12% | [10]; at 3.7 µM -6% | [10]; [16] -19% | [10]; at 11.0 µM 8% | [10]; at 33.0 µM 7% | [10]; [17] -3% | [10]; at 50.0 µM 8.3% | [10]; at 100.0 µM -6% | [11]; at 1.2 µM -1% | [11]; at 3.7 µM 1% | [11]; at 11.0 µM 0% | [11]; at 33.0 µM -1% | [11]; at 100.0 µM 0% | [12]; at 1.2 µM -5% | [12]; at 3.7 µM -3% | [12]; at 11.0 µM -3% | [12]; at 33.0 µM -6% | [12]; at 100.0 µM 2% | [13]; at 1.2 µM -2% | [13]; at 3.7 µM -3% | [13]; at 11.0 µM -2% | [13]; at 33.0 µM -1% | [13]; at 100.0 µM 7% | [14]; [16] -12% | [14]; [17] -9% | [14]; at 50.0 µM -0.55% | [15]; at 1.2 µM -18% | [15]; at 3.7 µM -6% | [15]; at 11.0 µM -19% | [15]; at 33.0 µM -8% | [15]; at 100.0 µM -10%
